ELG1 repair inh: blocks ELG1-dependent DNA repair in HEK293T cells; HEK293T ELG1-luciferase reporter, luminescence, 16 h; DNA damage induced by 5-fluorouridine; 330,000 tested, 2.3% active; Potency, µM (titrated, usually from 46.1 µM), most hits filed as inhibitors; further: nearly all actives have a fitted effect of over 55% in size
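Reporter activity after DNA damage by 5-fluorouridine is monitored. Compound-treated cells incubate 16 hr at 37 °C, then ONE-Glo is added for 30 min before luminescence reading.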
Gal4-VP16 FLuc: Gal4-VP16 reporter inhibition counter-screen; Drosophila S2 Gal4-VP16 UAS-luciferase, luminescence, 20 h; Potency, µM (series often up to 53.6 µM), actives largely listed as inhibitors; 310,000 tested, 3.5% active;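 further: Gal4-VP16 expression switched on by copper sulfate through the metallothionein promoter; nearly all actives have a fitted effect of over 50% in size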
p53 reactivator: re-activators of mutant p53 | H1299 p53-A138V BP100-luciferase reporter, luminescence, 24 h | Potency, µM (titrated, usually from 92.2 µM), actives largely listed as activators | 320,000 tested, 0.063% active | AID 504706; further: nearly all actives have a fitted effect of over 45% in size
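p53-null H1299 cells stably carrying temperature-sensitive p53-A138V and a BP100-luciferase reporter were pinned with compounds (4-point, 1:5 series) and held 24 hrs at 37 deg C. Luminescence was read 10 min after detection reagent.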
RORgamma inh: inhibitors of mouse ROR gamma transcriptional activity | Potency, µM (titrated, usually from 53.6 µM), hits mostly inhibitors | Drosophila S2 Gal4-RORgamma UAS-luciferase reporter, 20 h | 310,000 tested, 5.4% active; further: nearly all actives have a fitted effect of over 60% in size
Target sequence (P51450 whole entry, looked up, the tested form may be a part): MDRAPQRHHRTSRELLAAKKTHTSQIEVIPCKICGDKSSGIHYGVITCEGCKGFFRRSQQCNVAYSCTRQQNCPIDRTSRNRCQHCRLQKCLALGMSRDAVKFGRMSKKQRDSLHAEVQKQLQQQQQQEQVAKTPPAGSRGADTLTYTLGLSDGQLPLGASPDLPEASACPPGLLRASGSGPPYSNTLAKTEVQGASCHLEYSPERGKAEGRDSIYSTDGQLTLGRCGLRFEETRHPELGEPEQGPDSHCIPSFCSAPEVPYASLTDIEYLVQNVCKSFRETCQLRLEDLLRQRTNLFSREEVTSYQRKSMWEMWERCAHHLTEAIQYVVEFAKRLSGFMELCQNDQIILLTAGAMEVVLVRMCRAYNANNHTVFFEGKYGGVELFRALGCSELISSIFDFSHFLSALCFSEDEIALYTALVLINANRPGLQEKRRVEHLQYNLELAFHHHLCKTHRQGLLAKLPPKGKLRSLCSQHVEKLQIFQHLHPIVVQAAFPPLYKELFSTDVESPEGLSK
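Schneider cells (Drosophila), stable Gal4 DBD–ROR gamma + UAS-luc; 1 hr cmpd preincubation; Cu2+ induction 700 uM final; 20 hr ambient; luminescence.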
Giardia kill: Giardia lamblia killing | Giardia lamblia trophozoite viability | activity change, % at 7.66 µM, hits read low | AID 540267 | 340,000 tested, 0.15% active; in the data active means activity change below about -80%; inconclusive means between about -30% and that limit;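 further: parasites exposed to compound for two days anaerobically before the ATP read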
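Luminescence from cellular ATP indicates surviving trophozoites (100 cells/well) following 48 hrs anaerobic compound treatment at 37 deg C; signal develops 15-30 min at room temperature.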
BRCA1 expr act: increases BRCA1 expression. MCF7-BRCA1-FFLuc reporter, luminescence, 48 h; response scale: scaled: vehicle 0%, 10 µM genistein 100%. Potency, µM (highest dose often 46.1 µM), hits mostly activators. 380,000 tested, 1.1% active; further: nearly all actives have a fitted effect of over 80% in size
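MCF7 cells carrying a BRCA1-firefly luciferase reporter (2000 cells/well, phenol-red free MEM) were attached for 2 h at 37 °C, then given compounds for 48 h. Luminescence was read 15 min after luciferase reagent; activity normalized to genistein (10 microM) and DMSO.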
Each line names hits and unclear results; the compound was inactive in the other large screens. A selection: hits, their analogues and other compounds. The true share with any hit is near 7.6%. Unless noted, the call rests on the fitted dose curve; in most records, active means well fitted curve in the direction sought with a large enough effect; inconclusive means small, poorly fitted or top-dose-only effect, or another doubt; inactive means no such curve, though single readings can be large; an effect the other way counts as inactive or inconclusive.

Cc1ccc(-n2c(C)cc(/C=N/NC(=O)c3ccncc3)c2C)cc1	Gal4-VP16 FLuc inconclusive, RORgamma inh 7.9µM
CC(=O)n1cc(/C=N/NC(=O)c2ccccc2O)c2ccccc21	Gal4-VP16 FLuc 3.5µM, RORgamma inh 2.8µM, BRCA1 expr act inconclusive
O=C(/C=C/c1cccc(Cl)c1)c1nc2ccccc2[nH]1	ELG1 repair inh inconclusive, Gal4-VP16 FLuc inconclusive, RORgamma inh 3.2µM
COc1ccc(NC(=O)c2sc3nc(N4CCOCC4)c4c(c3c2N)CC(C)(C)OC4)c(OC)c1	ELG1 repair inh inconclusive
COc1cc2c(cc1OC)C(c1ccc(SC)cc1)CC(=O)N2 (configuration not stated)	none
CCC(c1nnnn1CS(=O)(=O)c1ccc(C)cc1)N1CCN(c2nc3ccccc3s2)CC1 (configuration not stated)	ELG1 repair inh 8.2µM
COc1ccc(Nc2cc(C)c3cc(NC(=O)Cc4ccc(Cl)cc4)ccc3n2)cc1	none (no result: ELG1 repair inh, Gal4-VP16 FLuc, p53 reactivator, RORgamma inh, Giardia kill)
O=C(COC(=O)CNC(=O)c1ccc([N+](=O)[O-])o1)Nc1ncc(C(F)(F)F)cc1Cl	p53 reactivator inconclusive, Giardia kill inconclusive (no result: Gal4-VP16 FLuc, RORgamma inh)
CCCN1C(=O)C2(c3ccccc31)c1c(oc3cc(C)c(C)cc3c1=O)C(=O)N2CCCOC (configuration not stated)	none (no result: ELG1 repair inh, Gal4-VP16 FLuc, p53 reactivator, RORgamma inh, Giardia kill)
Cc1cc(C)nc(-n2nc(C)c3c(C)c(C)c(C)nc32)n1	RORgamma inh 10µM (no result: Giardia kill, BRCA1 expr act)
CCOc1cc(/C=N/NC(=S)Nc2ccccc2C(F)(F)F)ccc1OCC(=O)N1CCOCC1	ELG1 repair inh 12µM, Gal4-VP16 FLuc 1.4µM, RORgamma inh 1.4µM
COc1ccc(-c2ccc(=O)n(CC(=O)Nc3ccc4c(c3)OCCO4)n2)cc1	Gal4-VP16 FLuc inconclusive, RORgamma inh 11.2µM
Cc1cc(C)cc(NC(=S)NC2CC3CCCC(C2)N3C2CC2)c1 (configuration not stated)	Gal4-VP16 FLuc inconclusive, RORgamma inh inconclusive
Cc1ccc(-c2nnc(SCCC(=O)N3CCOCC3)o2)cc1	ELG1 repair inh inconclusive, RORgamma inh 6.3µM
CN1CCN(C(=S)NC(=O)c2cccc(S(=O)(=O)N(C)C)c2)CC1	Gal4-VP16 FLuc inconclusive, RORgamma inh 14.1µM
O=[N+]([O-])c1ccccc1C1Nc2cccc3cccc(c23)N1	RORgamma inh 1µM, Giardia kill inconclusive
O=S(=O)(Nc1cccc2c1CCCC2)c1cccc(C(F)(F)F)c1	Gal4-VP16 FLuc inconclusive
CCOC(=O)CCCCCC(=O)Nc1ccc2c(c1)CC(=O)N([C@H](C)CO)C[C@@H](C)[C@H](CN(C)Cc1ccc3c(c1)OCO3)O2	none (no result: Gal4-VP16 FLuc, RORgamma inh)
Cc1ccc[n+](CC(=O)/C=C2\N(C)c3ccccc3C2(C)C)c1	RORgamma inh inconclusive
CC(=O)Nc1c(-c2ccccc2Cl)c(=O)c2ccccc2n1C	none
Cc1ccc(C)c(NC(=S)NNC(=O)c2csc3c2CCCC3)c1	RORgamma inh inconclusive
Cc1ccc(NC(=S)NCc2ccc3[nH]c4c(c3c2)CCCC4)cc1	ELG1 repair inh inconclusive, Gal4-VP16 FLuc 2.8µM, RORgamma inh 7.9µM, Giardia kill inconclusive
c1csc(-c2csc3nc(CN4CCOCC4)nc(NCc4ccc5c(c4)OCO5)c23)c1	ELG1 repair inh inconclusive, Gal4-VP16 FLuc inconclusive, RORgamma inh 18µM
Cc1ccc(-c2cc(C(=O)NC3=NCCS3)c3ccccc3n2)cc1C	ELG1 repair inh inconclusive, Gal4-VP16 FLuc 11µM, p53 reactivator inconclusive, RORgamma inh 10µM
CC(=O)C1=C(C)N(Cc2ccccc2)C(=O)N[C@H]1c1cccs1	none
Cc1cc(CC(C)CC(C)(C)C)n(O)c(=O)c1 (configuration not stated)	Gal4-VP16 FLuc 3.16µM, RORgamma inh 1.12µM (no result: ELG1 repair inh, p53 reactivator, Giardia kill)
COc1cccc(-c2cc(C(=O)Nc3ccc([N+](=O)[O-])cn3)c3ccccc3n2)c1	ELG1 repair inh 13µM, Gal4-VP16 FLuc inconclusive
CC(C)(C)c1ccc(C(=O)Nc2nnc(C3=COCCO3)o2)cc1	Gal4-VP16 FLuc inconclusive, RORgamma inh 0.18µM
Cc1sc2ncnc(SCc3ccc(C(=O)O)cc3)c2c1C	none
C=CCn1c(NCc2ccccc2OC)nc2ccccc21	RORgamma inh inconclusive (no result: p53 reactivator)
COc1ccccc1C(=O)N1CCN(C(=O)c2oc3c(C)c(C)ccc3c2C)CC1	none (no result: ELG1 repair inh, Gal4-VP16 FLuc, p53 reactivator, RORgamma inh, Giardia kill)
Cn1ccnc1SCCNC(=O)CCc1nnc(CCc2ccccc2)o1	none
Cc1cccc(OCC(=O)NNc2c3ccccc3nc3ccccc23)c1	ELG1 repair inh 15µM, Gal4-VP16 FLuc 5µM, RORgamma inh 3.5µM
Cc1sc(NCc2ccccc2)nc1-c1ccccc1	none (no result: ELG1 repair inh, Gal4-VP16 FLuc, p53 reactivator, RORgamma inh)
CSc1ccc(/C=N/NC(=O)c2ccc3nc[nH]c3c2)cc1	none (no result: ELG1 repair inh, Gal4-VP16 FLuc, p53 reactivator, RORgamma inh, Giardia kill)
CCc1nnc(NC(=O)c2ccc3c(c2)C(=O)N(C(C)(C)C)C3=O)s1	ELG1 repair inh inconclusive, p53 reactivator inconclusive, BRCA1 expr act 14µM
COc1ccccc1CNCC(=O)Nc1cc(S(=O)(=O)N2CCOCC2)ccc1Cl	ELG1 repair inh 21µM (no result: Gal4-VP16 FLuc, RORgamma inh)
O=C1C(=O)c2ccc(-c3ccccc3)cc2-c2ccccc21	ELG1 repair inh 9.2µM, Gal4-VP16 FLuc 3.55µM, RORgamma inh 3.16µM
CCCCNC(=O)c1sc2ncnc(N3CCc4ccccc4C3)c2c1C	ELG1 repair inh inconclusive
COC(=O)c1cc(NC(=O)c2cccc(C(F)(F)F)c2)c(=O)oc1C/C=N/OCc1cccc(Cl)c1Cl	none
CS(=O)(=O)N(CC(=O)NCC1CCCO1)c1cc(Cl)ccc1Cl (configuration not stated)	none
COc1ccc(-n2c(C)cc(C3=NNC(=NC4CC4)SC3)c2C)cc1	ELG1 repair inh inconclusive, Gal4-VP16 FLuc inconclusive
Cc1cc(C(=O)N/N=C\c2cc(C(C)(C)C)c(O)c(C(C)(C)C)c2)n[nH]1	Gal4-VP16 FLuc 3.5µM, RORgamma inh 6.3µM
CCCN(CCC)CC(O)CN(c1ccccc1)S(=O)(=O)c1ccc(C)cc1 (configuration not stated)	none
O=C1N=C(N2CCOCC2)S/C1=C1\C(=O)N(Cc2ccccc2)c2ccccc21	ELG1 repair inh inconclusive, RORgamma inh inconclusive, BRCA1 expr act inconclusive
COc1cc(NC(=O)C2CCN(S(=O)(=O)c3cccs3)CC2)c(C(=O)O)cc1OC	none (no result: ELG1 repair inh, Gal4-VP16 FLuc, p53 reactivator, RORgamma inh, Giardia kill)
CN(CC(=O)Nc1ccc(N2CCOCC2)cc1)Cc1c(O)ccc2ccccc12	RORgamma inh 1.78µM
O=C(C[C@H]1C/C=C/CC[C@H](Cc2ccc(F)cc2)C(=O)O[C@H](c2ccccc2)CNC1=O)NCCO	none (no result: Gal4-VP16 FLuc, RORgamma inh)
Cc1ccccc1N=Nc1c(C)[nH]n(-c2ccccc2)c1=O	none
CCOc1ccc(OCc2cccc(C(=O)N3CCCC3)c2)cc1	ELG1 repair inh inconclusive, p53 reactivator inconclusive, RORgamma inh inconclusive, BRCA1 expr act inconclusive
O=C(Nc1ccc2c(c1)OCCO2)N1CCN(c2ccccc2)CC1	ELG1 repair inh inconclusive, Giardia kill inconclusive
Cc1cc(C)c(S(=O)(=O)N2CCCCC2CCNC(=O)C(=O)NCCN2CCOCC2)c(C)c1 (configuration not stated)	none (no result: Gal4-VP16 FLuc, RORgamma inh)
O=C1c2cccc3c([N+](=O)[O-])ccc(c23)C(=O)N1Cc1cccnc1	ELG1 repair inh inconclusive, Gal4-VP16 FLuc inconclusive, RORgamma inh 4.5µM
COc1cccc(CNC(=O)CSc2ccc(-c3cccs3)nn2)c1	none
CCn1c(C)c(/C=N/Nc2nc3ccccc3s2)c2ccccc21	Gal4-VP16 FLuc inconclusive, RORgamma inh 5µM

Source: PubChem BioAssay
